According to PubChem BioAssay AID588382 (National Center for Advancing Translational Sciences (NCATS), 2011):
Out of some 1,300 compounds screened, about 150 (12%) were called active. Not shown: some 30% with an inconclusive outcome. Only a selection was taken, and actives are over-represented in it overall. A number with no mark means an inactive call. Calls follow the shape of the dose curve; as a rule, active = well fitted cell-killing curve with a large enough effect; inconclusive = small, poorly fitted or top-dose-only effect, or effect the other way; inactive = flat fitted curve, though single readings scatter.

Assay: qHTS of small molecules that selectively kill Giardia lamblia: Hit Validation in HepG2 cytotox;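 also: compound exposure lasted overnight at 37 deg C; nearly all actives have a fitted effect of over 55% in size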;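 as to activity change, negative = cytotoxicity: viability measured as cellular ATP by ATPLite luminescence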
Details: cell viability; Potency: HepG2 cytotoxicity; series mostly up to 38.3 µM; activity change, negative = cytotoxicity: at the top concentration
How it was run: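 HepG2 cells seeded and incubated overnight at 37 deg C, then 23 nL compound added by pintool and incubated overnight at 37 deg C. Viability read as ATP luminescence with ATPLite after 15 min at room temperature.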
% is scaled to controls: 0 for no effect and ±100 for the full control effect; potency is read from the fitted curve at half-maximal effect.

Row | SMILES | activity change, negative = cytotoxicity [%] | Potency
1 | COc1cc2c(c3oc(-c4ccccc4)cc(=O)c13)C=CC(C)(C)O2 | 15 | 
2 | O=C(CN1C(=O)c2ccccc2S1(=O)=O)c1ccc2c(c1)OCCO2 |  | 2.07 µM (active)
3 | CC(=O)NC(Cc1cccc(F)c1)C(=O)NC1CCN(c2ncccc2[N+](=O)[O-])CC1 (stereo not drawn) | 25.4 | 
4 | CCn1nc(-c2ccc(C)cc2)nc2c(=O)n(C)c(=O)nc1-2 |  | 5.21 µM (active)
5 | Nc1c(Cl)cc(C2=NCCn3c2c2ccc(C(F)(F)F)cc2[n+]3[O-])cc1Cl | -4.92 | 
6 | O=[N+]([O-])c1ccc(Oc2cccc(Br)c2)c2ccncc12 | 9.74 | 
7 | COc1cccc2sc(N3CCN(C(=O)c4ccc([N+](=O)[O-])o4)CC3)nc12 | 5.93 | 
8 | Cc1ccc([C@@H]2CC=C(C(=O)O)[C@H](c3ccccc3)N2S(=O)(=O)c2ccc(C)cc2)cc1 | 3.15 | 
9 | Cc1cc(C)nc(N/N=C/c2ccc(Cl)cc2)n1 | 5.19 | 
10 | CC1CCN(c2c([N+](=O)[O-])nn(-c3ccc4c(c3)OCCO4)[n+]2[O-])CC1 | 0.373 | 
11 | CC(=O)O[C@@H]1[C@@H](OC(C)=O)[C@H](n2ccc3cc([N+](=O)[O-])ccc32)OC[C@@H]1OC(C)=O | 14 | 
12 | CCC1CCCCN1C(=O)c1ccc([N+](=O)[O-])o1 (stereo not drawn) | -13.7 | 
13 | CC(NC(=O)COc1cccnc1[N+](=O)[O-])c1ccc(Cl)cc1Cl (stereo not drawn) | 8.39 | 
14 | CC(=O)NC(Cc1ccccc1F)C(=O)NC1CCN(c2ncccc2[N+](=O)[O-])CC1 (stereo not drawn) | 6.4 | 
15 | CN(C)c1ccc2nsnc2c1[N+](=O)[O-] | 22 | 
16 | CCC(=O)N1CCN(c2ccc(NC(=O)c3ccc([N+](=O)[O-])o3)cc2Cl)CC1 |  | 3.69 µM (active)
17 | O=C(Nc1nc2ccccc2s1)c1ccc([N+](=O)[O-])o1 | 15.5 | 

Row | SMILES | activity change, negative = cytotoxicity [%] | Potency
18 | O=[N+]([O-])c1nn(-c2ccc3c(c2)OCCO3)n(O)c1=NC1CCCCCC1 | 1.36 | 
19 | Cc1ccc(-n2c(C)cc(C(=O)COc3cccnc3[N+](=O)[O-])c2C)cc1 | 12.6 | 
20 | COC(=O)N/N=C/c1ccc([N+](=O)[O-])s1 | -20.9 | 
21 | CCc1cc(=O)oc2cc(C)cc(OCC(=O)NC3CCN(Cc4ccccc4)CC3)c12 | 4.04 | 
22 | O=C(Nc1ccc(S(=O)(=O)N2CCOCC2)cc1)c1ccc([N+](=O)[O-])o1 |  | 13.1 µM (active)
23 | Cc1ccc(S(=O)(=O)N2CCN(C(=O)COc3ccc(C)nc3[N+](=O)[O-])CC2)c(C)c1 | 7.88 | 
24 | CN(C(=O)c1ccc(F)c(S(=O)(=O)N2CCOCC2)c1)C1CCCCC1 | 13.1 | 
25 | Cc1ccc(OCC(=O)c2cc(C)n(C)c2C)c([N+](=O)[O-])n1 | 6.59 | 
26 | O=C(COc1cccnc1[N+](=O)[O-])NCc1ccc(F)cc1 | -9.98 | 
27 | Cc1cc(N/N=C/c2ccc([N+](=O)[O-])o2)nc2ccccc12 | -6.07 | 
28 | Cc1ccc(C(=O)Nc2ccc3c(c2)OCCO3)o1 | -29 | 
29 | O=C(Nc1ccc(-c2nc3ncccc3o2)cc1)c1ccc([N+](=O)[O-])o1 |  | 4.65 µM (active)
30 | NNC(=O)c1cccc(Cn2cc(Br)c([N+](=O)[O-])n2)c1 | 17.3 | 
31 | CCOC(=O)C1=C(C)N=c2s/c(=C/c3cccc([N+](=O)[O-])c3O)c(=O)n2C1c1ccc(OC)cc1OC (stereo not drawn) | 4.23 | 
32 | O=C(COc1cccnc1[N+](=O)[O-])NCCc1ccc(Cl)cc1Cl | -9.72 | 
33 | O=C(CCN1C(=O)c2ccccc2C1=O)NCc1ccc(F)cc1 | 21.1 | 
